# Sampled rows, rich in hits. Any-hit rate of the full collection: about 3.7%.
# RGS4 inh – Inhibitors of Regulator of G Protein Signaling (RGS) 4: qHTS; Transcreener GDP fluorescence polarization, RGS4-accelerated GTP hydrolysis; Potency, µM (series often up to 114 µM), actives largely listed as inhibitors; 390,000 tested, 0.039% active; AID 504845, 2011; further: nearly all actives have a fitted effect of over 75% in size
#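 MLSMR compounds (23 nl, pin-transferred) preincubated 10 min at room temperature with a 500nM (2x) first reagent, then RGS4 at 900nM (2x) plus Transcreener GDP mix added; fluorescence polarization (620/688 nm) read before and after 90 min at 30 °C.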
# PTHR1 agonist – qHTS for PTHR1 Agonists: Primary Screen; Parathyroid hormone/parathyroid hormone-related peptide receptor (Homo sapiens), Q03431; HEK293 GP2 PTHR1 cells, GloSensor cAMP luminescence, 1 h; Potency, µM (titrated, usually from 115 µM), hits mostly activators; 410,000 tested, 0.075% active; further: nearly all actives have a fitted effect of over 55% in size
# Target sequence (Q03431 whole entry, looked up): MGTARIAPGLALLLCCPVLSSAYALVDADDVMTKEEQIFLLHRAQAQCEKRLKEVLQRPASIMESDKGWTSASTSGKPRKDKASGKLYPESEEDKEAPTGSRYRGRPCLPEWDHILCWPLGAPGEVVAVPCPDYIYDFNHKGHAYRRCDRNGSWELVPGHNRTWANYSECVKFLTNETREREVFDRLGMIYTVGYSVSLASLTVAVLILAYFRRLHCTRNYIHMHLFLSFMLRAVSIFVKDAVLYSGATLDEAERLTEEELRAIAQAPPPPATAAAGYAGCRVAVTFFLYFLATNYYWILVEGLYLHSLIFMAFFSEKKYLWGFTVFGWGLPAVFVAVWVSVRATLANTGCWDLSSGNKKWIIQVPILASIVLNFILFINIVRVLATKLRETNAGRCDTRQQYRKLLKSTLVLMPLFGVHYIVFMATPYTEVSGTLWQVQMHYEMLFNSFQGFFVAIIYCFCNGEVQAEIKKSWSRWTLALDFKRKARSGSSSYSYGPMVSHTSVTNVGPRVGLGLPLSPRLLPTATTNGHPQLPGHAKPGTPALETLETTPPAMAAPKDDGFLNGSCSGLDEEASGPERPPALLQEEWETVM
#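 HEK-293-derived GP2 cells expressing PTHR1 and a GloSensor cAMP reporter, 3,000/well, plated overnight, given luciferin plus IBMX (each 0.5 mM as added) for 1 h at 37 °C, then compound for 1 h at 37 °C. Luminescence was read after 15 min at room temperature.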
# B2AR arrestin – qHTS assay of beta-arrestin-biased ligands of beta2-adrenergic receptor; Beta-2 adrenergic receptor (Homo sapiens), P07550; beta-arrestin recruitment to beta2AR, cell-based reporter; Potency, µM (series often up to 46.1 µM), actives largely listed as activators; 330,000 tested, 0.02% active; further: nearly all actives have a fitted effect of over 65% in size
# D3 antag – qHTS of D3 Dopamine Receptor Antagonist: qHTS; D3R cells, DiscoveRx beta-arrestin luminescence, antagonist mode; stronger effect = lower value; 360,000 tested, 2.5% active; max response, negative = inhibition, %; in the data active means max response below about -50%; inconclusive means no clear call, values can overlap the other calls
#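 Cells expressing the human receptor were seeded at 1500 cells/well, incubated overnight at 37 degrees C in 5% CO2, then exposed to library compounds with dopamine controls for 90 minutes at 37 degrees C before luminescent detection.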
# D3 ag – qHTS of D3 Dopamine Receptor Agonist: qHTS; max activation, %; D3R DiscoveRx beta-arrestin cells, luminescence, 90 min; D(3) dopamine receptor (Homo sapiens), P35462; 410,000 tested, 0.58% active; in the data active means max activation above about 30%
#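 Agonist-mode cell screen: cells plated at 1500/well and incubated overnight at 37 °C, then exposed to library compounds for 90 min at 37 °C. Detection reagent was added for 30–60 min at room temperature, and luminescence was read.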
# BRCA1 expr up – qHTS Assay to Identify Small Molecule Activators of BRCA1 Expression. MCF7-BRCA1-FFLuc reporter, luminescence, 48 h; response scale: scaled: vehicle 0%, 10 µM genistein 100%. Potency, µM (highest dose often 46.1 µM), most hits filed as activators. 380,000 tested, 1.1% active; further: nearly all actives have a fitted effect of over 80% in size
#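 Luminescence from a BRCA1-driven firefly luciferase in MCF7 cells was the read-out, taken 15 min after substrate addition following 48 h compound exposure at 37 °C. Data were normalized to a 10 microM genistein control and DMSO vehicle.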
# A number is an active result; n = inactive; u = inconclusive; x = no result shown; [ ] = remark or other dose. Unless noted, the call rests on the fitted dose curve; in most records, active means well fitted curve in the direction sought with a large enough effect; inconclusive means small, poorly fitted or top-dose-only effect, or another doubt; inactive means no such curve, though single readings can be large; an effect the other way counts as inactive or inconclusive.
SMILES,RGS4 inh,PTHR1 agonist,B2AR arrestin,D3 antag,D3 ag,BRCA1 expr up
Cc1cccc(NC(=O)CSc2nnc(C3CC3)n2CC2CCCO2)c1 (stereo not drawn),n,n,n,n,n,n
COc1ccccc1-c1cc(C(=O)Nc2sc3c(c2C#N)CCC(C)C3)c2ccccc2n1 (stereo not drawn),n[11.4 µM],n,n,-63.0,n,n
CC(=O)Nc1cccc(C(=O)NC2CCCc3c2cnn3-c2ccc(C(C)(C)C)cc2)c1 (stereo not drawn),n,n,n,n,33,n
CC(=O)c1ccc(OCc2nnn(CC(=O)NS(=O)(=O)Cc3ccccc3)c2-c2ccccc2)cc1,x,n,x,n,n,n
O=C(CSCc1ccccc1Cl)NCCSc1ccccn1,n,n,n,n,n,n
COc1cccc(-c2cc(CNC(=O)[C@H]3O[C@@H](n4ccc(=O)[nH]c4=O)[C@H](O)[C@@H]3O)no2)c1,x,n,x,n,n,n
Cc1ccc2oc(=O)cc(CN3CCN(C/C=C/c4ccccc4)CC3)c2c1,n,n,n,-60.2,n,n
COc1cc(OC)cc(C(=O)Nn2cnnc2)c1,n,n,n,n,n,n
O=C(Nc1nnc([C@H]2C[C@H](O)[C@@H](CO)O2)s1)Nc1cccc2c1CCCC2,x,n,x,n,n,n
NS(=O)(=O)c1ccc(NNC(=O)c2ccc(Br)o2)c([N+](=O)[O-])c1,n,n,n,-65,n,n
CCOC(=O)c1ccc(NC(=O)c2cnn(-c3ccc(C)cc3C)c2C2CCN(C(=O)OC(C)(C)C)CC2)cc1,u,n,x,x,n,x
CCN1CCN(CC(=O)N/N=C/c2cc(Br)cs2)CC1,n,n,n,-53.5,n,n
Cc1ccc(-n2cc(CN3CCC(CO)(Cc4cccc(C(F)(F)F)c4)CC3)cn2)cc1,n,n,n,-61,n,n
Cc1nn(CC(=O)NCc2cccc(F)c2)c(=O)c2c(C)n(-c3ccc(Cl)cc3)nc12,n,n,x,x,n,x
COc1ccc(C(CNC(=O)c2ccc(-c3nc4ccccc4s3)o2)N2CCCC2)cc1 (stereo not drawn),n,n,n,-83,n,n
Cc1cc[n+](CC(=O)N2CCCc3ccccc32)cc1,n,n,n,-66,n,n
CCCC1=NN(C(=O)C(=O)Nc2ccc(Br)cc2)C(O)(C(F)(F)F)C1 (stereo not drawn),n,n,n,-56,n,n
CCc1cc(C(=O)NCc2ccccc2)no1,n,n,x,x,n,x
CCCCN(CCCNC(=O)Cn1nc(CC)n2c(cc3sc(C)cc32)c1=O)Cc1ccccc1,n,n,n,n,n,n
COc1cccc(C(=O)N2CCn3c2nc2ccccc23)c1,n,n,n,n,n,n
CCOc1ccccc1NC(=O)Cn1c(=O)n(Cc2ccccc2)c(=O)c2c1c1cc(C)ccc1n2C,n,n,x,x,n,n
CCCC1=NN2C(=N)/C(=C\c3cc(C)n(-c4cc(C)cc(C)c4)c3C)C(=O)N=C2S1,n,n,n,-57,n,n
CCOc1ccc(-c2nn3c(-c4ccc(F)cc4)nnc3s2)cc1,n,n,x,-64.4,n,n
COc1cccc(C(=O)Nc2nnc(-c3ccccc3)s2)c1OC,n,n,n,n,n,1.8µM
COc1cc2c(NC3CCN(C(C)C)CC3)nc(N3CCCN(C)CC3)nc2cc1OCCOCCN(C)C,x,x,x,x,x,n
SMILES,RGS4 inh,PTHR1 agonist,B2AR arrestin,D3 antag,D3 ag,BRCA1 expr up
CCC(=O)N1CCc2cc(Br)cc(S(=O)(=O)N(C)c3ccc(OC)cc3)c21,n,n,n,n,n,n
Cc1ccc(S(=O)(=O)Nc2c(C)n(C)n(-c3ccccc3)c2=O)cc1C(=O)NCc1ccccc1,n,n,n,n,n,n
CN(C)C=NC(=O)c1cc2c(n(-c3ccccc3)c1=O)CC(C)(C)CC2=O,n,n,x,x,n,n
CN(C1=C(NC(=O)c2ccc(Cl)cc2)C(=O)c2ccccc2C1=O)c1ccccc1,n,n,n,-52,n,n
CCNc1nc(Oc2ccc(OCC(=O)OC)nn2)nc(N2CCOCC2)n1,n,n,x,x,n,n
CCn1cc(C(=O)NCCCOC(C)C)c(=O)c2cc(S(=O)(=O)N(C)C3CCCCC3)ccc21,n,n,x,x,n,n
COc1cccc(-c2nn(C)c3sc(C(=O)NCCCN(C)Cc4ccccc4)cc23)c1,n,n,n,-53.3,n,n
COc1cc(CN2CCN(C(c3ccccc3)c3ccccc3)CC2)cc(OC)c1OC,n,n,n,-85,n,n
Cc1cc(C)n2nc(C(=O)NCC(=O)Nc3ccc(F)c(F)c3)nc2n1,n,n,n,n,n,n
COc1ccc(CC(=O)Nc2cc(-c3cn4cccnc4n3)ccc2C)cc1OC,n,n,x,x,n,x
CCN(CC)c1cc2c(c3c1ccn3C)C1CCC2C1 (stereo not drawn),x,n,x,-61.3,n,n
Cc1cc(=O)oc(C)c1C(=O)NCCCN1CCN(c2ccccc2F)CC1,n,n,n,u,n,n
COc1ccc(NC(=O)Nc2cccc3c2O[C@H](CN(C)C(=O)Nc2ccc(OC)cc2)[C@@H](C)CN([C@H](C)CO)C3=O)cc1,n,n,n,n,33,n
O=C(Nc1ccc(-c2cnco2)cc1)c1ccc(F)cc1F,n,n,n,n,n,5µM
Cc1ccc(-n2c(C)cc(C(=O)CSc3n[nH]c(N)n3)c2C)cc1,n,n,n,n,39,n
O=C(NC(=S)N(Cc1ccccc1)Cc1ccccc1)c1ccccc1F,u,n,n,-69,n,n
Cc1csc2nc(COc3ccc(NC(=O)c4ccccc4F)cc3)cc(=O)n12,n,n,x,x,n,x
CC(=O)Nc1ccc([N+](=O)[O-])cn1,n,n,n,-53,n,n
c1cncc(-c2noc(C34CC5CC(CC(C5)C3)C4)n2)c1,n,n,n,n,n,13µM
CCC(=O)N1CCc2cc(S(=O)(=O)NCCN3CCC(C)CC3)ccc21,n,n,n,-90.0,n,n
CC1CCN(CCc2nc3cc(NC(=O)Nc4ccccc4)ccc3n2C)CC1,n,n,n,-60.5,n,14.1µM
CCC(=O)Nc1ccc(S(=O)(=O)NCc2cccn2Cc2cccc(C)c2)cc1,n,n,x,x,n,n
Cc1nn(-c2ccccc2)c(C)c1/C=N/n1c(-c2ccncc2)n[nH]c1=S,n,n,n,-52,n,n
c1ccc2oc(-c3ccc(Nc4nc(N5CCOCC5)nc(N5CCOCC5)n4)cc3)nc2c1,n,n,x,n,n,n
Nc1ncc(S(=O)(=O)NCc2ccccc2F)cn1,n,n,x,x,n,x
O=C(Nn1c(O)c(C=C2N=c3ccccc3=N2)sc1=S)c1ccccc1Cl,n,n,n,-55,n,n
Oc1ccc2[nH]ccc2c1,n,n,n,n,n,n
CCN(CCO)c1ccc(Nc2cc(-c3ccc(-c4ccccc4)cc3)ncn2)cc1,x,n,x,n,n,n

# Assay outcomes: PubChem BioAssay, National Center for Advancing Translational Sciences (NCATS)
